# Laboratory results from the supplement of paper PMC8285479.
# Where a name gives a salt, the structure may show the parent alone. ± gives the standard deviation of the averaged measurements. Over roughly 1,900 compounds, “normalised cell viability (NPI; 0 = phenylarsine oxide control, 1 = DMSO control)” has its median near 1; the lowest 2% begin near 0.039. Many of the other results were omitted from the sample, so the lowest values are more common in it than they were.
# System: NCI-H1944
# Assay: normalised cell viability (NPI; 0 = phenylarsine oxide control, 1 = DMSO control) (fraction of DMSO control); NCI-H1944 is a non-small cell lung cancer line; higher = more viable cells (less compound toxicity)
# Conditions: 6 days
# [1] = glucocorticoid arm: hydrocortisone 2.75 uM co-treatment, compound 1 µM
# [2] = glucocorticoid arm: hydrocortisone 2.75 uM co-treatment, compound 5 µM
# [3] = glucocorticoid arm: hydrocortisone 2.75 uM pre-treated 2 days and continued, compound 1 µM
# [4] = glucocorticoid arm: hydrocortisone 2.75 uM pre-treated 2 days and continued, compound 5 µM
# [5] = glucocorticoid arm: vehicle, compound 1 µM
# [6] = glucocorticoid arm: vehicle, compound 5 µM
# 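Further: CTB read-out in 384-well plates, triplicate wells, NPI normalised per plate against 1 µM phenylarsine oxide (0) and 0.1% DMSO (1) controls.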
SMILES,normalised cell viability [1],normalised cell viability [2],normalised cell viability [3],normalised cell viability [4],normalised cell viability [5],normalised cell viability [6]
CN1CCN(c2ccc([N+](=O)[O-])c3no[n+]([O-])c23)CC1,0.984 ± 0.015,1.04 ± 0.011,0.993 ± 0.0076,1.01 ± 0.01,0.984 ± 0.011,0.988 ± 0.01
O=c1[nH]c2ccc(Cl)cc2c(N[C@@H]2CN3CCC2CC3)c1-c1nc2ccccc2[nH]1,0.43 ± 0.0081,0.0244 ± 0.0034,0.717 ± 0.02,0.0576 ± 0.015,0.0195 ± 0.0053,0.00294 ± 0.0014
O=C(N[C@H]1CN2CCC1CC2)c1ccc(Cl)cc1,1.02 ± 0.01,1.01 ± 0.022,1.023 ± 0.0058,1.02 ± 0.015,0.998 ± 0.0035,1.013 ± 0.0058
C[C@@]12N[C@@H](Cc3ccccc31)c1ccccc12 [(-)-MK 801 Maleate],1.023 ± 0.0058,1.02,1.02 ± 0.011,1.03 ± 0.015,1.01,1.01
C[C@@]12N[C@@H](Cc3ccccc31)c1ccccc12 [(-)-MK-801 hydrogen maleate],1.01 ± 0.01,1.02 ± 0.026,1.013 ± 0.0058,1.05 ± 0.094,0.992 ± 0.0092,1 ± 0.017
CC1Cc2cc3c(cc2C(c2ccc(N)cc2)=NN1)OCO3 (configuration not stated),1.01 ± 0.01,1.02 ± 0.021,1.01,1.01 ± 0.037,0.9943 ± 0.0035,0.9943 ± 0.006
COc1ccc2c(c1)[C@@]13CCCC[C@H]1[C@@H](C2)NCC3 [3-Methoxymorphinan hydrochloride],1.013 ± 0.0058,0.989 ± 0.03,1.02 ± 0.015,1.06 ± 0.058,1.003 ± 0.0058,1.01 ± 0.01
CC1(C(=O)O)C2CCC(O2)C1(C)C(=O)O (configuration not stated) [Cantharidic Acid],0.983 ± 0.016,0.0223 ± 0.0017,1.06 ± 0.015,0.137 ± 0.087,0.965 ± 0.025,0.0108 ± 0.0036
O=C(O)[C@@H]1[C@H](C(=O)O)[C@H]2CC[C@@H]1O2 [Endothall],1.01 ± 0.01,1.05 ± 0.01,1.007 ± 0.0058,1.07 ± 0.015,0.9967 ± 0.0025,1.007 ± 0.0058
C[C@@H]1O[C@H](C[N+](C)(C)C)C[C@H]1O (racemic) [(±)-Muscarine chloride],1.02 ± 0.011,1.03 ± 0.035,1.01 ± 0.015,1.05 ± 0.085,0.9963 ± 0.0047,1 ± 0.014
OC1CCCCC1N1CCC(c2ccccc2)CC1 (racemic) [(±)-Vesamicol hydrochloride],0.9747 ± 0.0049,0.91 ± 0.021,0.875 ± 0.21,0.978 ± 0.022,0.9897 ± 0.0025,0.9897 ± 0.0076
CC[C@@]1(O)C(=O)OCc2c1cc1n(c2=O)Cc2cc3ccccc3nc2-1 [(S)-(+)-Camptothecin],0.066 ± 0.014,0.00107 ± 0.0017,0.328 ± 0.025,0.0202 ± 0.0036,0.0279 ± 0.0022,-0.000721 ± 0.0022
Cc1ccccc1-n1c(Cn2cnc3c(N)ncnc32)nc2cccc(C)c2c1=O,1.003 ± 0.0058,1.02 ± 0.028,1 ± 0.015,1.02 ± 0.031,1 ± 0.017,1.01 ± 0.011
C=CCN1CC[C@]23CCCC[C@H]2[C@H]1Cc1ccc(O)cc13 [Levallorphan tartrate],1 ± 0.0089,1 ± 0.023,1.003 ± 0.0058,1.06 ± 0.064,0.9917 ± 0.0025,0.863 ± 0.23
N=C(NCCC[C@H](N)C(=O)O)N[N+](=O)[O-] [NG-Nitro-L-arginine],1.003 ± 0.0058,1.01 ± 0.022,1.01 ± 0.017,0.86 ± 0.24,1 ± 0.012,1.001 ± 0.0085
C=CCN1CCc2cccc3c2[C@H]1Cc1ccc(O)c(O)c1-3 [R(-)-N-Allylnorapomorphine hydrobromide],0.992 ± 0.0052,0.949 ± 0.0089,0.988 ± 0.011,0.968 ± 0.02,0.9917 ± 0.0042,0.9757 ± 0.0015

SMILES,normalised cell viability [1],normalised cell viability [2],normalised cell viability [3],normalised cell viability [4],normalised cell viability [5],normalised cell viability [6]
CNc1ccc2oc(C[C@H]3O[C@@]4(CC[C@H]3C)O[C@H]([C@H](C)C(=O)c3ccc[nH]3)[C@H](C)C[C@H]4C)nc2c1C(=O)O [Calcimycin],0.909 ± 0.018,0.0265 ± 0.002,1.01 ± 0.013,0.0205 ± 0.0037,0.91 ± 0.036,0.0377 ± 0.014
NC(CCCCCP(=O)(O)O)C(=O)O (racemic) [(±)-2-Amino-7-phosphonoheptanoic acid],0.98 ± 0.012,0.9763 ± 0.0025,0.9903 ± 0.005,0.97 ± 0.013,0.9873 ± 0.004,0.972 ± 0.0072
COc1cc(C(O)CN)ccc1O (racemic) [(±)-Normetanephrine hydrochloride],0.9973 ± 0.0025,1.01 ± 0.021,1.01 ± 0.01,0.867 ± 0.27,0.9953 ± 0.0045,1 ± 0.016
C[C@H]1OC[C@@H](C[N+](C)(C)C)O1 [(+)-cis-Dioxolane],1.017 ± 0.0058,1.02 ± 0.01,1 ± 0.018,1.04 ± 0.081,1.01 ± 0.01,1.006 ± 0.0063
COc1ccc2c3c1O[C@H]1C(=O)CC[C@@]4(O)C(C2)N(CC2CC2)CCC314 (some centres not stated) [3-Methoxynaltrexone hydrochloride],0.9917 ± 0.0068,0.99 ± 0.018,0.985 ± 0.013,1.02 ± 0.07,0.9977 ± 0.0025,0.998 ± 0.013
c1ccc(C2(c3ccccc3)CC2C2=NCCN2)cc1 (configuration not stated) [Cibenzoline succinate],0.992 ± 0.013,0.994 ± 0.027,1.003 ± 0.0058,1.02 ± 0.078,1.007 ± 0.0058,1.01 ± 0.01
CN1CCCCC1Cn1cc(C(=O)c2cc([N+](=O)[O-])ccc2I)c2ccccc21 (configuration not stated),1.02 ± 0.015,0.99 ± 0.026,1.04 ± 0.01,1.01 ± 0.029,1.013 ± 0.0058,1.001 ± 0.0081
CCCN1CC[C@@H]2c3cc(O)ccc3CC[C@@H]21 (racemic) [cis(+/-)-8-OH-PBZI hydrobromide],0.993 ± 0.011,0.975 ± 0.021,1.01,1.02 ± 0.092,0.9937 ± 0.0071,1.007 ± 0.0058
C[C@H]1CNCCc2ccc(Cl)cc21 [Lorcaserin HCl],1.003 ± 0.0064,1.02 ± 0.029,1 ± 0.019,1.02 ± 0.029,1.003 ± 0.0061,0.998 ± 0.0035
N[C@@H](Cn1ccc(=O)[nH]c1=O)C(=O)O [S(-)-Willardiine],1.007 ± 0.0058,1.023 ± 0.0058,0.847 ± 0.28,1.02 ± 0.015,1.002 ± 0.007,1.007 ± 0.0058
c1ccc2c(c1)[I+]c1ccccc1-2 [Diphenyleneiodonium chloride],0.45 ± 0.015,0.0556 ± 0.0019,0.649 ± 0.014,0.0883 ± 0.044,0.232 ± 0.015,0.00555 ± 0.0077
CN1CC[C@]2(CCN3CCc4c(oc5ccccc45)[C@@H]3C2)N(C)C1=O,1.003 ± 0.0058,0.974 ± 0.015,1.01,0.889 ± 0.24,1.013 ± 0.0058,1.02 ± 0.015
CCN(CC)C(=O)N[C@H]1C[C@@H]2c3cccc4[nH]cc(c34)C[C@H]2N(C)C1 [S(+)-Terguride],0.989 ± 0.011,1.01 ± 0.02,0.79 ± 0.37,0.996 ± 0.016,0.9953 ± 0.0015,0.993 ± 0.0056
"Cc1c(C(=O)c2cccc3ccccc23)c2cccc3c2n1[C@H](CN1CCOCC1)CO3 [( R)-(+)-WIN 55,212-2 mesylate]",1.004 ± 0.01,0.0209 ± 0.0039,1.01 ± 0.029,0.016 ± 0.002,1.013 ± 0.0058,0.00693 ± 0.00096
CCCn1c(C)c(C(=O)c2cccc3ccccc23)c2ccccc21,1.001 ± 0.0083,1.03 ± 0.023,1.007 ± 0.0058,1.06 ± 0.09,0.9977 ± 0.004,1.01 ± 0.023
CCC(=O)CCCCC[C@@H]1NC(=O)[C@H]2CCCCN2C(=O)[C@H]([C@@H](C)CC)NC(=O)[C@H](Cc2cn(OC)c3ccccc23)NC1=O [Apicidin],0.387 ± 0.16,0.954 ± 0.041,0.644 ± 0.15,0.983 ± 0.03,0.0476 ± 0.028,0.96 ± 0.022
